Lassa entry inh: blocks Lassa virus binding to or entry into cells | Lassa virus pseudotype entry inhibition, cell reporter | Potency, µM (highest dose often 37.9 µM), for inactives: at the top dose activity change, negative = inhibition, hits mostly inhibitors | actives 1.2% (n = 300,000) | AID 540256; calls by dose curve; tested in HEK293 cells; also: potency is read from the fitted curve at half-maximal effect; nearly all actives have a fitted effect of over 50% in size
VACV Venus inh: inhibitors of vaccinia virus (Venus reporter). Vaccinia virus Venus reporter expression, fluorescence. Potency, µM (doses to about 36.5 µM), for the others: at the top dose activity change, negative = inhibition, usual class: inhibitors. actives 0.46% (n = 330,000). AID 720580; calls by dose curve; tested in A549 cells; also: potency is read from the fitted curve at half-maximal effect; nearly all actives have a fitted effect of over 30% in size
Marburg entry inh: blocks Marburg virus binding to or entry into cells; AID 540276; Marburg virus pseudotyped entry inhibition, cell reporter; Potency, µM (series often up to 37.8 µM), without a hit: at the top dose activity change, negative = inhibition, usual class: inhibitors; actives 1.8% (n = 300,000); calls by dose curve; tested in HEK293 cells; also: potency is read from the fitted curve at half-maximal effect
VACV mCherry inh: inhibitors of vaccinia virus infection (mCherry reporter signal) | Vaccinia virus mCherry reporter infection, fluorescence | actives 0.63% (n = 310,000) | AID 720579 | Potency, µM (top dose mostly 36.5 µM), without a hit: top-dose activity change, negative = inhibition, actives largely listed as inhibitors; calls by dose curve; tested in A549 cells; also: potency is read from the fitted curve at half-maximal effect; nearly all actives have a fitted effect of over 35% in size
HCMV inh: inhibitors of human cytomegalovirus; actives 4.5% (n = 410,000); activity change, negative = inhibition, % at 57.5 µM; AID 1259415; HFF cells, HCMV-luciferase reporter, 72 h; hits give low values; in the data active = activity change below about -60%; inconclusive = no clear call, values can overlap the other calls; inactive = above about -39%
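Cell-based, HFFs, 1000 cells/well, 16 h 37C; cpds in DMSO + HCMV-luc, MOI 1 PFU/cell; 72 h 37C; OneGlo luminescence after 5 min RT; norm. to buffer vs Salinomycin 10uM.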
FMDV inh: foot and mouth disease virus antiviral activity; FMDV antiviral cell-based qHTS; Potency, µM (titrated, usually from 57.9 µM), for the others: at the highest dose activity change, negative = inhibition, usual class: inhibitors; actives 1.2% (n = 410,000); AID 1159524; calls by dose curve; tested in HEK293T cells; also: read-out not given here; potency is read from the fitted curve at half-maximal effect; nearly all actives have a fitted effect of over 45% in size
* marks the source's active call; other numbers are inactive results; i = inactive; ? = inconclusive; nt = no result given; [ ] = dose if it differs, or a comment. A selection: hits, their analogues and other compounds. The true share with any hit is near 6.5%. % is scaled to controls: 0 for no effect and ±100 for the full control effect.

SMILES	Lassa entry inh	VACV Venus inh	Marburg entry inh	VACV mCherry inh	HCMV inh	FMDV inh
Oc1ccccc1/C=N/Nc1nccnc1Cl	13µM*	nt	?	nt	-100.3*	38.2%
O=C(NCc1ccncc1)c1cnn(-c2ncc3c(n2)-c2ccccc2CC3)c1C1CC1	nt	-7.8%	nt	i	nt	-10.6%
CCOC(=O)[C@H]1[C@H]2COc3ccc(OC)cc3[C@@H]2N2C(=O)c3cc(C)ccc3NC(=O)[C@@]12C	nt	-22.8%	nt	i	-61.5*	-11.9%
O=[N+]([O-])c1ccc(O)c(/C=N/Nc2ccccn2)c1	?	5.01µM*	?	1.78µM*	-101.5*	-22.1%
Cc1cccc(CSc2ncc(Cl)c(C(=O)Nc3nnc(C)s3)n2)c1	20.1%[46.1 µM]	-5.7%	-14.0%[46.1 µM]	-0.1%	-9.8	11.5%
Cc1nnc(NC(=O)c2nc(S(=O)(=O)Cc3ccccc3)ncc2Cl)s1	?	-1.5%	?	8.1%	-110.0*	5.62µM*
CCCOc1ccc(C(F)(F)F)cc1NS(=O)(=O)c1ccc(Cl)nc1	5.1%	?	-17.7%[46.1 µM]	11.2µM*	-19.2	8.2%
Cc1ccc(NC(=S)NCc2ccccc2)cc1[N+](=O)[O-]	15.8µM*	-22.8%	7.08µM*	?	-95.9*	19.0%
CC(C)c1ccc(-c2nnc3n(CCc4ccccc4)c(=O)c4ccccc4n23)cc1	-1.6%[46.1 µM]	-9.4%	4.8%[46.1 µM]	-25.9%	15.8	28.2µM*
COC(=O)/C(C)=C\CC12OC(C)(C)C3CC(C=C4C(=O)c5c(OC)c6c(c(CC=C(C)C)c5OC431)OC(C)(CCC=C(C)C)C=C6)C2=O (stereo unspecified)	nt	?	nt	12.6µM*	nt	31.6µM*
COc1ccccc1OCC(=O)Nc1ccc(S(=O)(=O)N(C)c2ccccc2)cc1	nt	nt	nt	nt	-2.2	-11.6%
C=CCOC(=O)C1=C(C)N(CC)C(=O)NC1c1ccccc1 (stereo unspecified)	nt	nt	-4.6%[14.2 µM]	nt	nt	nt
Cc1ccc(Cl)cc1N1CCN(C(=O)c2cccn2-c2nnc(N3CCCC3)s2)CC1	1.1%[46.1 µM]	-15.6%	nt	-14.3%	?	?
Cc1ccccc1CN1C[C@@H]2C[C@@H](c3cn[nH]c3-c3ccc(F)cc3)N3CCC[C@@]23C1=O	?	-14.8%	?	?	-71.1*	15.1%
COc1ccc(NC(=O)c2ccccn2)cc1	?	-12.4%	?	nt	nt	11.2µM*
Cn1c(=O)c2sccc2n2c(CCCC(=O)Nc3ccc(Oc4ccc(Cl)cc4)cc3)nnc12	-13.4%[46.1 µM]	-28.9%	nt	?	-76.3*	?
COc1cccc(NC(=O)CC(C)S(=O)(=O)c2ccc3c(c2)NC(=O)CO3)c1 (stereo unspecified)	20.4%[46.1 µM]	-3.6%	nt	-1.3%	-3.7	6.2%
COCCCNc1nc(NCc2ccccc2OC)c2cnn(C)c2n1	16.8%[46.1 µM]	-17.9%	nt	-13.8%	-18.8	?
COc1ccc(CNC(=O)CSc2nnc3c(n2)[nH]c2ccc(OC)cc23)cc1	nt	-0.7%	?	8.6%	16.6	11.3%
CCc1ccccc1NC(=O)CCNS(=O)(=O)c1ccc2c(c1)CCCC(=O)N2	18.1%[46.1 µM]	-1.9%	nt	-8.1%	-4.7	0.0%
C=C1C(C)C2C(Cc3ccccc3)NC(=O)C23C(OC(C)=O)C=CC(C)(O)CC(C)CC=CC3C1O (stereo unspecified)	2.24µM*	?	3.98µM*	?	-28.1	-12.9%
COc1ccc(C(=O)N/N=C(\C)c2cccc(NC(=O)c3ccc(F)cc3)c2)c(OC)c1	4.7%	?	-10.7%	?	-60.6*	22.8%
CCNC(=S)N(CCc1c(C)[nH]c2ccc(Cl)cc12)Cc1ccco1	7.94µM*	-16.4%	?	?	?	?
CCN(CC)c1c([N+](=O)[O-])c(=O)n(C)c2ccccc12	14.9%	-22.1%	?	i	-32.3	?

Bioassay records from PubChem BioAssay.
